Experimental data reported in the supplement of paper PMC11732987, “Enantioselective OTUD7B fragment discovery through chemoproteomics screening and high-throughput optimisation” (Communications Chemistry, 2025).

What was measured:
Experiment in all cases: log2 ratio of Biotin-Ahx-Ub-VS probe labelling (fragment/DMSO); higher = less target engagement (more negative = stronger competition), active = hit call of the paper (q ≤ 0.05, log2 ratio ≤ -1)
Conditions in all cases: compound concentration: 200 uM; treatment time: 3 h
USP19 = target: T1, USP19 (UniProt O94966)
T1 sequence (whole entry): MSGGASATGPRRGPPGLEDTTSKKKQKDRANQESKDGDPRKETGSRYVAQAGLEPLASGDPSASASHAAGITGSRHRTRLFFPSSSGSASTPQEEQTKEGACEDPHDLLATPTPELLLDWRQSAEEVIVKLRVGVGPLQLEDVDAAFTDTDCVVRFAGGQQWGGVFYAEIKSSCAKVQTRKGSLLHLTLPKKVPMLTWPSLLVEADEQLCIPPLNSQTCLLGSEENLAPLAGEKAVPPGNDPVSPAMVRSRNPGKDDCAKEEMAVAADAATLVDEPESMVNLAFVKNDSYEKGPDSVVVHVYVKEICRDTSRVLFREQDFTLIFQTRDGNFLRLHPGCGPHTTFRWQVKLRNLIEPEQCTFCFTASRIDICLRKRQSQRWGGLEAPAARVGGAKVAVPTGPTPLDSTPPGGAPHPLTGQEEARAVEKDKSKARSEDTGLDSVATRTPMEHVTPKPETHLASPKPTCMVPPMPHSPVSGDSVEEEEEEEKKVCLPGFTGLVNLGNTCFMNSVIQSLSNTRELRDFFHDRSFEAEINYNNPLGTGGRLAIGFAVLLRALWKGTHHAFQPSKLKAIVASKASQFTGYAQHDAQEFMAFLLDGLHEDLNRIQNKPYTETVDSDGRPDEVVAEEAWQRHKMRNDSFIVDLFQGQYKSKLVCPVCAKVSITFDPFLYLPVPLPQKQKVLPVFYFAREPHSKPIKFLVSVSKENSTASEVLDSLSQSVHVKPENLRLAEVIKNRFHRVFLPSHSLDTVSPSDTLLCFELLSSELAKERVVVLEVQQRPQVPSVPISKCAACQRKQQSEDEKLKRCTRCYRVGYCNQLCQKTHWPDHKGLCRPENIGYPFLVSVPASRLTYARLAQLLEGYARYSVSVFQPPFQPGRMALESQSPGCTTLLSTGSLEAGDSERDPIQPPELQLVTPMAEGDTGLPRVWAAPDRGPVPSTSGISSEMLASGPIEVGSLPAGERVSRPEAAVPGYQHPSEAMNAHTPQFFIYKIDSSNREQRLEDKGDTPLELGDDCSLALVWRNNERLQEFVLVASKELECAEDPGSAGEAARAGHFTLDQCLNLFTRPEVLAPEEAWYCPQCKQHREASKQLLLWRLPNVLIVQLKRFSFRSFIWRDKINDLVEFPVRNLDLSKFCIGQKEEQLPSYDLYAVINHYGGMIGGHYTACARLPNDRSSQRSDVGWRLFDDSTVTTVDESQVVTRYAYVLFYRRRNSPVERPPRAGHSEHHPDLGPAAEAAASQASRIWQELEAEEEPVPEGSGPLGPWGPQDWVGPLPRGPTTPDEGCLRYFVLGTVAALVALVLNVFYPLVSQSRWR
Outline: (§1)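 Each value is an average log2 ratio of fragment to vehicle, tested by unpaired t-test. The underlying Spectronaut label-free quantities were global-median-normalised, and only proteins with ≥2 unique peptides were included. Triplicate HEK293T lysate samples (495 µg) were exposed to fragment at 200 µM or vehicle for 3 h, then to Biotin-Ahx-Ub-VS at 0.5 µM final for 1 h, before NeutrAvidin enrichment of labelled DUBs, LysC and trypsin digestion, and diaPASEF LC-MS/MS.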

USP22 = target: T2, USP22 (UniProt Q9UPT9)
T2 sequence (whole entry): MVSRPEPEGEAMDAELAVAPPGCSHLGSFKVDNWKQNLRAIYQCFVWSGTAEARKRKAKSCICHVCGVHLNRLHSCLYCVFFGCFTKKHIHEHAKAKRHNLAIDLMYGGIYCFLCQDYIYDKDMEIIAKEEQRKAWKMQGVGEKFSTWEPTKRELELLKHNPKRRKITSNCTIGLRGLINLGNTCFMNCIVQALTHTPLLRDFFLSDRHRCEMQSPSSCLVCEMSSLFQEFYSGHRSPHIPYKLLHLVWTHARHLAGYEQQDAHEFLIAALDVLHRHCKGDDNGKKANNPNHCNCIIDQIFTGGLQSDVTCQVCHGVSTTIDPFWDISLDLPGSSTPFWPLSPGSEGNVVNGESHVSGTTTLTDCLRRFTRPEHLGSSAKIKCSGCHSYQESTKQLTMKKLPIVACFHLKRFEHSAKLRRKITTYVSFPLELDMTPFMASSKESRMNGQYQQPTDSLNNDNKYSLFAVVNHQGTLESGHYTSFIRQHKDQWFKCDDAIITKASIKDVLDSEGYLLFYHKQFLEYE
Outline: as §1

USP24 = USP24 (UniProt Q9UPU5)
Sequence of USP24 (Q9UPU5 whole entry): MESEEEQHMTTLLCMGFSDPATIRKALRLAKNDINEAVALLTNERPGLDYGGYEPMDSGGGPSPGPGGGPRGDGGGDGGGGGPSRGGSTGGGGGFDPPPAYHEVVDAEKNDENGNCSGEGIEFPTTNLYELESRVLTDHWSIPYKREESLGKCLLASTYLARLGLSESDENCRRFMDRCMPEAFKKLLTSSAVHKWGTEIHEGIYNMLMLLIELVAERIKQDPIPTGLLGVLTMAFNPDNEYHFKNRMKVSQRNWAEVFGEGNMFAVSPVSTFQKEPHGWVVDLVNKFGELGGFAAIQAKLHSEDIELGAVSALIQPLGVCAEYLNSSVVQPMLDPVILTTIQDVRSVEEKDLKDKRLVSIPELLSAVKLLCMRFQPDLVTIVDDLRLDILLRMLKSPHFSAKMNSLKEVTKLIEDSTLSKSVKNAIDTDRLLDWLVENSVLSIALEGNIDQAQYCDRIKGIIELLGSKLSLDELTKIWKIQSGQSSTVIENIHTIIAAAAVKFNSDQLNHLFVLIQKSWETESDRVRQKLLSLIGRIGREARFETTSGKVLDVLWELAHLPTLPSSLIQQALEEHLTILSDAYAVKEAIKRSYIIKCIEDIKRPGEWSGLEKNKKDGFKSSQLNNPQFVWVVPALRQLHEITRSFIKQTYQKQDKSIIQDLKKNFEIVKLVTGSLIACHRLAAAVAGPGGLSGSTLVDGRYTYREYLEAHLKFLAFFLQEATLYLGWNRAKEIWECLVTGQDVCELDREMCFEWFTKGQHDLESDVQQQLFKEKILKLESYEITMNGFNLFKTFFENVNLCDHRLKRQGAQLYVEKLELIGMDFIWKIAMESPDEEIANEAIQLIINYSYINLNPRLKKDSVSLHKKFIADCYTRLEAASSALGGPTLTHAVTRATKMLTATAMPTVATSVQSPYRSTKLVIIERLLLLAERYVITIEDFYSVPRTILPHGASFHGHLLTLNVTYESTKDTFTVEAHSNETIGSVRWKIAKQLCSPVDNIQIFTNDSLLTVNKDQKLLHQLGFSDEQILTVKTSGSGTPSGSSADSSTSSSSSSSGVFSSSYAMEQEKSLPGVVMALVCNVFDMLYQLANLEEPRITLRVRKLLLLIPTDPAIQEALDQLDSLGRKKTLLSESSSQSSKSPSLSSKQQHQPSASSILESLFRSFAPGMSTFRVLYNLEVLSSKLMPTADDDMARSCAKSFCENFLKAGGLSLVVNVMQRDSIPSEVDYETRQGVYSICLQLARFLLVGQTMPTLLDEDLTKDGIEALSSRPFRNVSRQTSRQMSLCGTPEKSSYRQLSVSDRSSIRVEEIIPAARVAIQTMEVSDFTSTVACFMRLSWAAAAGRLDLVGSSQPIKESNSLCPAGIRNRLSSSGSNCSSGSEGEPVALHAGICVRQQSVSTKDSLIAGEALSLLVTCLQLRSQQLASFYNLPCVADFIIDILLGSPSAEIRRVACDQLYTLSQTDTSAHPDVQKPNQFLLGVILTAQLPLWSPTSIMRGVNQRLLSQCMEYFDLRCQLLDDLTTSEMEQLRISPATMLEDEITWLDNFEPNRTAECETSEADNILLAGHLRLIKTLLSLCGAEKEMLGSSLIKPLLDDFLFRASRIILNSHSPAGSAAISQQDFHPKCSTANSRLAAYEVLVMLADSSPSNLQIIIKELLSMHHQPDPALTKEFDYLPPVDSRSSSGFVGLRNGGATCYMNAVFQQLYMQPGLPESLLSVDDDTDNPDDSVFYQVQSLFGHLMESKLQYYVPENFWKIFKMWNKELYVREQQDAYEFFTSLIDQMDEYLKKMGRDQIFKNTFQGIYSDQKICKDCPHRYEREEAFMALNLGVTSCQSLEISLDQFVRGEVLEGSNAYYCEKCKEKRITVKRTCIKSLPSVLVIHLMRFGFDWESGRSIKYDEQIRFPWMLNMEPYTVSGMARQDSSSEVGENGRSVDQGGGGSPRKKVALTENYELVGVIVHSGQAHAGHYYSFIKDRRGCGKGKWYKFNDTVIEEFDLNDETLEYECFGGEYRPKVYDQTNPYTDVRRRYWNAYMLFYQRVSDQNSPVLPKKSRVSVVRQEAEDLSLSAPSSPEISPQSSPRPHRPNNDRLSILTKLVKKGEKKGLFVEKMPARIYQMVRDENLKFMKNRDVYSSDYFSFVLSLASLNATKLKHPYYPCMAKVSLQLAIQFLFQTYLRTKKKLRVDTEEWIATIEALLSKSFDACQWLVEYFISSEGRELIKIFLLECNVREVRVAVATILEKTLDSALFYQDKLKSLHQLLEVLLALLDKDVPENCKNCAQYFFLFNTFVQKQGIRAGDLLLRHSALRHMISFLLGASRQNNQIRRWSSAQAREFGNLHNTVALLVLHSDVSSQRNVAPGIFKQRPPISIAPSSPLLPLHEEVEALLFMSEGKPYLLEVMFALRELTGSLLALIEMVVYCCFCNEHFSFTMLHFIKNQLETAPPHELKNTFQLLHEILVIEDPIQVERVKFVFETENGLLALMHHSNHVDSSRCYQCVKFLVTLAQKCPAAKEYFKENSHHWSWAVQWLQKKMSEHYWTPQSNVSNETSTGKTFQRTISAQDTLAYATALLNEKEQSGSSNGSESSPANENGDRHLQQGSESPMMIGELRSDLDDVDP
Outline: as §1

USP25 = target: T3, USP25 (UniProt Q9UHP3)
T3 sequence (whole entry): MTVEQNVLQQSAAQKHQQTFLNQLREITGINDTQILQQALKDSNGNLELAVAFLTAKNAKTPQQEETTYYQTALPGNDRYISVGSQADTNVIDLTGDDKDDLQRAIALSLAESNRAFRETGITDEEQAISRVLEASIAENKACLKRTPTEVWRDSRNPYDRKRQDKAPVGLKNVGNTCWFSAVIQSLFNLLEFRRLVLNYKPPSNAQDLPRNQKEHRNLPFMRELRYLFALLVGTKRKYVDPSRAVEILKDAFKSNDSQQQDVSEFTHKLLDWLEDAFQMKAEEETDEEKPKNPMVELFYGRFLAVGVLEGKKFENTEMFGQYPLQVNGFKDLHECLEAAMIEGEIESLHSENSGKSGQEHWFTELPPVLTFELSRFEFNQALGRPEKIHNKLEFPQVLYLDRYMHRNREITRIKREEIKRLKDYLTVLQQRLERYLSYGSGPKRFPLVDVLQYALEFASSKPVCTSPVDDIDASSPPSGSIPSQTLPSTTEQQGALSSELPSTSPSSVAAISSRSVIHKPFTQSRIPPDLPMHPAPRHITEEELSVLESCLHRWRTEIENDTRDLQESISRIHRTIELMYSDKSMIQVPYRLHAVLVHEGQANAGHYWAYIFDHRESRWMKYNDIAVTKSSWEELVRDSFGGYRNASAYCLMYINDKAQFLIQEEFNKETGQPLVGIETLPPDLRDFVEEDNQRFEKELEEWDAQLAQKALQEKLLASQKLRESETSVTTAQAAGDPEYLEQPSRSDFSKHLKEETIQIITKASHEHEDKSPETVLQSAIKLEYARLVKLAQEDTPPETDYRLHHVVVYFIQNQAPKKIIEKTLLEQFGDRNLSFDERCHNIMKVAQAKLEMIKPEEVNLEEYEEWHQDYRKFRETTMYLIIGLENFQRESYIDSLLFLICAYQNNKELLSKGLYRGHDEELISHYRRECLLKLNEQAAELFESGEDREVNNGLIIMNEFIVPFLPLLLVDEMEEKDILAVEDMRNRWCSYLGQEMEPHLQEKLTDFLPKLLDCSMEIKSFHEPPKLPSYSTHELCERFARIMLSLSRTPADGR
Outline: as §1

USP28 = target: T4, USP28 (UniProt Q96RU2)
T4 sequence (whole entry): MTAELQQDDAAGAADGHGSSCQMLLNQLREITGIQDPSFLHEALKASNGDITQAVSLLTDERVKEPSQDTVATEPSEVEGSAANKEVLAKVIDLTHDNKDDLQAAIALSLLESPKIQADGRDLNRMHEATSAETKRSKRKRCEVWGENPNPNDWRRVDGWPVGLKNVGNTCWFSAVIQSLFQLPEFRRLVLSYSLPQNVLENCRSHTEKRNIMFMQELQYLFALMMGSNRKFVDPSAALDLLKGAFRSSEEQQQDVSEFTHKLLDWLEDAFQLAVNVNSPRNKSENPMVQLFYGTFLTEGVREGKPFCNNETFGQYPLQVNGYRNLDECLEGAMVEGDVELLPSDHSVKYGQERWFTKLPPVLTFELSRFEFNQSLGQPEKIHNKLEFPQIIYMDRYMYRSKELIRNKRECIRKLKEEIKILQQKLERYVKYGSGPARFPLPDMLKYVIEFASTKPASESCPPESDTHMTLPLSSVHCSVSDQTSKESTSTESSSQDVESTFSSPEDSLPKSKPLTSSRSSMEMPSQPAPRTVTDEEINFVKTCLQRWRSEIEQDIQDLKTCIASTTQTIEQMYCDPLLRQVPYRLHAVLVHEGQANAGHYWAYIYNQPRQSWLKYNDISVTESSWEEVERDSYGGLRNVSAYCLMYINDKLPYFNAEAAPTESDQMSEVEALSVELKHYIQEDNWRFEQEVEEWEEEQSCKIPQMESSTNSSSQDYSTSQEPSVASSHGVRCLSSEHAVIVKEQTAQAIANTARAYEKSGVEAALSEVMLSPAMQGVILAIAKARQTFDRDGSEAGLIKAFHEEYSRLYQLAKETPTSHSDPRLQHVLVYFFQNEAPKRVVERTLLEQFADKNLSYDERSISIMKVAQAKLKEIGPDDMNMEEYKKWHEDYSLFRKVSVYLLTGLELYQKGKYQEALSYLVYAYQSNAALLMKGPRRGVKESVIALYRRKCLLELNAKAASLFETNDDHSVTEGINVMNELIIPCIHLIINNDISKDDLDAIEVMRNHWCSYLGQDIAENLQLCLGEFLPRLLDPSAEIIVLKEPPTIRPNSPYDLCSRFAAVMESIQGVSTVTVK
Outline: as §1

Measured: log2 ratio of Biotin-Ahx-Ub-VS probe labelling

O=C(CCl)N1CCC(S(=O)(=O)c2ccc(F)cc2)CC1
inactive: USP19 -0.376 | USP22 0.191 | USP24 -0.346 | USP25 -0.444 | USP28 -0.572
